# Source: PubChem (National Center for Advancing Translational Sciences (NCATS))
# Only some compounds are listed: those with a hit (about 7.8% of all), similar ones and a draw of the others.
# Vaccinia mCherry: vaccinia inhibition (mCherry reporter). AID 720579. Potency, µM (doses to about 36.5 µM), for inactives: at the top dose activity change, negative = inhibition, hits mostly inhibitors. Vaccinia virus mCherry reporter infection, fluorescence. 310,000 compounds, 0.63% hits; calls by dose curve; tested in A549 cells; also: potency is read from the fitted curve at half-maximal effect; nearly all actives have a fitted effect of over 35% in size
# HCV inhibitor: inhibitors of hepatitis C virus infection. Huh7.5.1 HCVcc-Cre infection, luciferase reporter, 44 h. Potency, µM (titrated, usually from 41.8 µM), inactives show at the top dose activity change, negative = inhibition, hits mostly inhibitors. 340,000 compounds, 3.4% hits. AID 651820; active = well fitted inhibition curve with a large enough effect; inconclusive = small, poorly fitted or top-dose-only effect, or another doubt; inactive = no such curve, though single readings can be large or run the other way; also: potency is read from the fitted curve at half-maximal effect
#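 Cells (1,000/well) were plated 4 h before compound, then infected with HCVcc-Cre virus (~0.5 moi). After 44 h further culture, infection was read as luciferase luminescence following a 15 min substrate incubation at room temperature.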
# HCMV inh: blocks human cytomegalovirus replication | activity change, negative = inhibition, % at 57.5 µM | HFF cells, HCMV-luciferase reporter, 72 h; stronger effect = lower value | 410,000 compounds, 4.5% hits; in the data active = activity change below about -60%; inconclusive = no clear call, values can overlap the other calls; inactive = above about -39%
#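 After 16 h attachment at 37C, HFF cells received test compound and HCMV-luciferase (1 PFU/cell); reporter luminescence read 72 h later, data normalized against buffer-only and known inhibitor Salinomycin.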
# Vaccinia Venus: vaccinia inhibition (Venus reporter). Vaccinia virus Venus reporter expression, fluorescence. Potency, µM (top dose mostly 36.5 µM), for inactives: top-dose activity change, negative = inhibition, usual class: inhibitors. 330,000 compounds, 0.46% hits. AID 720580; calls by dose curve; tested in A549 cells; also: potency is read from the fitted curve at half-maximal effect; nearly all actives have a fitted effect of over 30% in size
# Lassa entry inh: blocks Lassa virus binding to or entry into cells; Lassa virus pseudotype entry inhibition, cell reporter; Potency, µM (doses to about 37.9 µM), without a hit: at the top dose activity change, negative = inhibition, most hits filed as inhibitors; 300,000 compounds, 1.2% hits; AID 540256; calls by dose curve; tested in HEK293 cells; also: potency is read from the fitted curve at half-maximal effect; nearly all actives have a fitted effect of over 50% in size
# Marburg entry inh: Marburg virus entry inhibition; Marburg virus pseudotyped entry inhibition, cell reporter; Potency, µM (titrated, usually from 37.8 µM), inactives show at the highest dose activity change, negative = inhibition, actives largely listed as inhibitors; 300,000 compounds, 1.8% hits; AID 540276; calls by dose curve; tested in HEK293 cells; also: potency is read from the fitted curve at half-maximal effect
# Starred values were filed as active, the others as inactive; i = inactive; ? = inconclusive; . = no result shown; ! = a repeat was not active; [ ] = dose if it differs, or a comment. % is scaled to controls: 0 for no effect and ±100 for the full control effect.
SMILES,Vaccinia mCherry,HCV inhibitor,HCMV inh,Vaccinia Venus,Lassa entry inh,Marburg entry inh
CCOC(=O)C1(CCOc2ccccc2)CCN(Cc2cccn2-c2cccnc2)CC1,-0.6%,?,-72.4*,-20.0%,?,?
Cc1cc(N2CCOCC2)ccc1/C=C1\NC(=O)N(Cc2ccccc2)C1=O,.,?,8.6,.,.,.
CCc1nn(CC(=O)NCC(C)c2ccccc2)c(=O)c2cc3c(OC)cccc3n12 (centres undefined),-12.8%,.,10.7,9.8%,.,2.0%[46.1 µM]
Cc1ccc(C(=O)Nc2nnc(S(=O)(=O)N3c4ccccc4CC3C)s2)cc1 (centres undefined),-9.3%,.,0.4,-10.5%,-2.2%[46.1 µM],.
CCOc1ccccc1NC(=O)c1ccc2ccccc2c1,-11.4%,10µM*,148.2,-2.6%,-3.6%[46.1 µM],-7.6%[46.1 µM]
NCCCCCCNS(=O)(=O)c1cccc2ccccc12,25.8%,.,.,-8.1%,.,.
Cc1ccc(S(=O)(=O)N2CCN(C(=O)C3CCN(C(=O)c4ccc(F)cc4)CC3)CC2)c(C)c1,i,11.2µM*,-29.8,-25.6%,?,?
COc1ccc(-c2cc(C)cc3c2OC(CNC(=O)c2cc(C(C)C)on2)C3)nn1 (centres undefined),-7.2%,.,.,5.4%,.,.
C=CCN1C(=O)/C(=C/c2ccc(OC(C)=O)c(OCC)c2[N+](=O)[O-])SC1=S,i,?,-98.7*,76.6%,?,?
CCc1ccccc1NC(=O)CNC(=O)c1cccc(S(=O)(=O)N2CCN(Cc3ccccc3)CC2)c1,-6.1%,10µM*,-24.6,-21.1%,-18.4%,?
Cc1cc(Br)c2[nH]c3c(c2c1)CCCC3=O,.,10µM*,-7.9,?,-1.5%,-8.5%[46.1 µM]
Clc1nc(NCCc2ccccc2)c2cn[nH]c2n1,-10.3%,?,-61.3*,-27.3%,?,?
CN=C1S/C(=C\c2cc(C)n(-c3ccccc3F)c2C)C(=O)N1C,-1.5%,?,-65.5*,-18.0%,?,?
O=C(NCCc1nc(-c2ccccc2Cl)no1)c1ccccc1,-9.5%,-18.6%,?,-4.9%,.,.
O=C(Nc1ccc(N2CCN(C(=O)c3ccccc3)CC2)cc1)c1cccs1,i,2.4%,73.7,-5.4%,?,-2.0%[46.1 µM]
Nc1nc(F)nc2c1ncn2[C@@H]1O[C@H](CO)[C@@H](O)[C@@H]1O,3.16µM*,2.5%,.,7.08µM*,?,1.9%
Cc1ccc(C)c(NC(=O)c2cc(-c3ccccc3)nn2-c2ccccc2)c1,-27.3%,11.2µM*,?,-19.2%,?,11.2µM*
COc1ccc(CCNC(=O)c2ccc(S(=O)(=O)N(C)c3ccccc3)cc2)cc1OC,i,?,14.7,-11.4%,?,-25.1%
CCOc1cccc2sc(Nc3nc4ccc(NC(C)=O)cc4s3)nc12,-26.2%,4.47µM*,-89.6*,?,?,10.3µM*
NC(=S)Nc1ncc(C(F)(F)F)cc1Cl,-9.4%,-13.9%,-92.0*,-9.1%,15.3%,-14.8%[46.1 µM]
Cc1ccc(S(=O)(=O)Nc2cccc3c2O[C@H](CN(C)Cc2ccc(-c4ccccc4)cc2)[C@@H](C)CN([C@H](C)CO)C3=O)cc1,?,?,-39.2,?,.,.
COc1cc(C)ccc1OCc1cc(C(=O)NC2CCOCC2)no1,-12.9%,.,28.8,-15.1%,.,.
C=Cc1ccc(CC2(C)C(=O)Nc3ccc(-c4cccnc4)cc32)cc1 (centres undefined),-12.8%,.,?,-14.4%,.,.
O=C(Nc1ccc(Br)cc1F)c1cnn2c1NC(=C1CC1)C=C2C(F)F,-16.3%,.,.,-14.3%,.,.
O=C(C1CCCO1)N1CCN(C(=S)Nc2ccc(Cl)c(Cl)c2)CC1 (centres undefined),?,2.9%,-10.1,-29.5%,10µM*,?
C=CCc1ccc(OCCOCCOc2ccc(C)cc2[N+](=O)[O-])c(OC)c1,.,11.2µM*,11.1,-35.0%,-2.6%,?
Cc1ccc(C(=O)NCCc2c[nH]c3ccccc23)c(C)c1,-23.4%,?,174.4,-0.8%,11.2µM*,?
O=C1CN(C(=O)N[C@@H](Cc2ccccc2)C(=O)N[C@H](Cc2ccccc2)C(=O)O)c2ccccc2N1,-2.8%,0.562µM*,4.2,-6.2%,.,.
CC(=O)OCC1(C)CN(c2ccccc2)NC1=O (centres undefined),.,-1.2%,-62.1*,.,.,.
CCc1ccc(NC(=O)C2CCC(CNS(=O)(=O)c3ccc4c(c3)C(C)(C)C(=O)N4C)CC2)cc1 (centres undefined),i,.,-12.3,-15.1%,-2.0%[46.1 µM],.
